High-throughput results as filed in PubChem BioAssay.
In the library only some 1.4% were active in any assay of this set; here they are far more common.
NS1 function inh – qHTS Assay for Inhibitors of Influenza NS1 Protein Function; Potency, µM (series often up to 46.1 µM), for the others: top-dose activity, positive = more growth; 270,000 tested, 0.4% active; calls by dose curve; also: actives are rising curves; nearly all actives have a fitted effect of over 50% in size
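A cell-based growth assay was used: compounds that relieve NS1-induced slow growth of budding yeast raise OD600. Assay medium was yeast nitrogen base with ammonium sulphate and -URA supplement, pH 6.0, with 2% galactose.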
Giardia FBPA inh-1 – qHTS Assay for Inhibitors of Fructose-1,6-bisphosphate Aldolase from Giardia Lamblia; purified Giardia FBPA; 290,000 tested, 0.71% active; A8B2U2; Potency, µM (series often up to 59.6 µM), for inactives: top-dose activity, negative = inhibition, hits mostly inhibitors; AID 2451, 2010; also: % is scaled to controls: 0 for no effect and ±100 for the full control effect; nearly all actives have a fitted effect of over 55% in size
Target sequence (A8B2U2 whole entry, looked up): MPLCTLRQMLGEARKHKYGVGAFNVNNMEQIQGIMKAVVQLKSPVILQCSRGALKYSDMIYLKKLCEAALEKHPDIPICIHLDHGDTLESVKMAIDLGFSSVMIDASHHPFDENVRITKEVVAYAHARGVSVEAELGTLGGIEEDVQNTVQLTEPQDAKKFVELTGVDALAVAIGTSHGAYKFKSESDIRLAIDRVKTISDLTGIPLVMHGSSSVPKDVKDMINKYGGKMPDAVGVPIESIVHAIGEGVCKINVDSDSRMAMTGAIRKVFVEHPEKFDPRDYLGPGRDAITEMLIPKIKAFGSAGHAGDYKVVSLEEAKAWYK
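40 nM FBPA preincubated 10 min at RT with compound (up to 57.5 uM final), then substrate plus GAPDH/TPI/NAD/arsenate coupling and diaphorase/resazurin added. Fluorescence read after 20 min at RT, 525/598 nm.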
AmpC no deterg – qHTS Inhibitors of AmpC Beta-Lactamase (assay without detergent) | AmpC nitrocefin hydrolysis, absorbance 480 nm, 0.0001% Triton | P00811 | 330,000 tested, 0.52% active | Potency, µM (series often up to 57.1 µM), without a hit: at the highest dose activity change, negative = inhibition, hits mostly inhibitors;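 also: plate controls were no compound for no effect and no enzyme for full effect; nearly all actives have a fitted effect of over 20% in size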
Target sequence (P00811 whole entry, looked up): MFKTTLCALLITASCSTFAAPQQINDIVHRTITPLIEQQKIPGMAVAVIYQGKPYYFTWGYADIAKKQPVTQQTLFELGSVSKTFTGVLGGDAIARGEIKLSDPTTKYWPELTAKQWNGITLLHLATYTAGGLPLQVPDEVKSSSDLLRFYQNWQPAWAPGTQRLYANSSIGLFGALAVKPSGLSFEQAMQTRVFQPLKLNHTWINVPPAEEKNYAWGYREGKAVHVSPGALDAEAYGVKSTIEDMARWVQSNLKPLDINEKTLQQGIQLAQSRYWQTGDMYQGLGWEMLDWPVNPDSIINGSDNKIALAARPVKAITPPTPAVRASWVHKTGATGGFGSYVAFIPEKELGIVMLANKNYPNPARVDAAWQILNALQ
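AmpC (5.3 nM in the dispensed reagent) in 20 mM phosphate pH 7.0 with 0.01% (detergent screen) or 0.0001% Triton X-100 was preincubated with compounds for 15 min at room temperature. Nitrocefin was then added from an 800 uM solution, and hydrolysis was followed at 480 nm.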
AmpC detergent – qHTS Inhibitors of AmpC Beta-Lactamase (assay with detergent). 370,000 tested, 0.041% active. Potency, µM (series often up to 114 µM), without a hit: top-dose activity change, negative = inhibition, hits mostly inhibitors. AmpC hydrolysis of nitrocefin, absorbance 480 nm, 0.01% Triton. P00811. AID 485294, 2010;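 also: 0% = no-compound wells and -100% = no-enzyme wells; nearly all actives have a fitted effect of over 25% in size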
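AmpC (5.3 nM in the dispensed reagent) in 20 mM phosphate pH 7.0 with 0.01% (detergent screen) or 0.0001% Triton X-100 was preincubated with compounds for 15 min at room temperature. Nitrocefin was then added from an 800 uM solution, and hydrolysis was followed at 480 nm.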
SARS PLP yeast – qHTS of Yeast-based Assay for SARS-CoV PLP. S. cerevisiae expressing SARS-CoV PLpro, growth rescue. Potency, µM (doses to about 32.9 µM), inactives show at the top dose activity, positive = growth rescue, usual class: activators. 330,000 tested, 0.19% active. AID 485353, 2010; calls by dose curve; also: 0% is about no effect; nearly all actives have a fitted effect of over 55% in size
Giardia growth – qHTS Assay for Inhibitors of Fructose-1,6-bisphosphate Aldolase from Giardia Lamblia: Giardia lamblia growth inhibition; shares compounds with Giardia FBPA inh-1; 1,500 tested, 5% active; Giardia lamblia trophozoite growth inhibition; Potency, µM (doses to about 57.5 µM), inactives show at the top dose activity change, negative = inhibition, usual class: inhibitors; AID 2785, 2010;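 also: trophozoites exposed to compound for 48 h at 37 °C; % is scaled to controls: 0 for no effect and ±100 for the full control effect; nearly all actives have a fitted effect of over 70% in size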
Mammal cell tox – qHTS Assay for Inhibitors of Fructose-1,6-bisphosphate Aldolase from Giardia Lamblia: Mammalian cellular toxicity; AID 2786, 2010; 1,500 tested, 4% active; mammalian cell viability counter-screen, qHTS; Potency, µM (top dose mostly 57.5 µM), for the others: top-dose viability change, negative = toxicity, hits mostly inhibitors; shares compounds with Giardia FBPA inh-1;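 also: Chinese hamster ovary cells used as mammalian cytotoxicity surrogate; viability measured as cellular ATP by luminescence; compound exposure lasted 48 h before reading; % is scaled to controls: 0 for no effect and ±100 for the full control effect; nearly all actives have a fitted effect of over 60% in size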
Giardia FBPA inh-2 – qHTS Assay for Inhibitors of Fructose-1,6-bisphosphate Aldolase from Giardia Lamblia: Primary screen confirmation; shares compounds with Giardia FBPA inh-1; purified Giardia aldolase enzyme activity, qHTS; Potency, µM (highest dose often 57.5 µM), for inactives: top-dose activity change, negative = inhibition, usual class: inhibitors; 1,500 tested, 5% active; AID 2787, 2010; also: % is scaled to controls: 0 for no effect and ±100 for the full control effect; nearly all actives have a fitted effect of over 45% in size
Rabbit aldolase – qHTS Assay for Inhibitors of Fructose-1,6-bisphosphate Aldolase from Giardia Lamblia: Rabbit FBPA Selectivity. Potency, µM (highest dose often 57.5 µM), inactives show at the top dose activity, negative = inhibition, hits mostly inhibitors. 1,500 tested, 4% active. Rabbit muscle FBPA enzyme inhibition, selectivity counter-screen. shares compounds with Giardia FBPA inh-1; also: % is scaled to controls: 0 for no effect and ±100 for the full control effect; nearly all actives have a fitted effect of over 60% in size
GAPDH coupling – qHTS Assay for Inhibitors of Fructose-1,6-bisphosphate Aldolase from Giardia Lamblia: Coupling assay counterscreen confirmation | shares compounds with Giardia FBPA inh-1 | GAPDH coupling enzyme counterscreen, biochemical, qHTS | Potency, µM (titrated, usually from 57.5 µM), without a hit: top-dose activity change, negative = inhibition, usual class: inhibitors | 1,500 tested, 6% active | AID 2795, 2010; also: % is scaled to controls: 0 for no effect and ±100 for the full control effect; nearly all actives have a fitted effect of over 55% in size
Starred values were filed as active, the others as inactive; ? = inconclusive; . = not tested or not shown; [ ] = another dose, or the depositor's remark. Unless noted, calls follow the shape of the dose curve; as a rule, active = well fitted curve in the direction sought with a large enough effect; inconclusive = small, poorly fitted or top-dose-only effect, or another doubt; inactive = no such curve, though single readings can be large; an effect the other way counts as inactive or inconclusive. Potency is read from the fitted curve at half-maximal effect.

SMILES	NS1 function inh	Giardia FBPA inh-1	AmpC no deterg	AmpC detergent	SARS PLP yeast	Giardia growth	Mammal cell tox	Giardia FBPA inh-2	Rabbit aldolase	GAPDH coupling
Cc1ccc(CN2c3ccccc3-c3nc(SCC(=O)NCc4ccccc4)ncc3S2(=O)=O)cc1	.	.	.	1%	.	.	.	.	.	.
Cc1ccc(Nc2nnc(SC/C(O)=C(\C#N)c3nc4ccccc4[nH]3)s2)c(C)c1	8%	5%	-22%	-6%	-2%	.	.	.	.	.
CCN(CC)S(=O)(=O)c1ccc(N/N=C(\C)c2ccncc2)nc1	-8%	-18%	-11%	-5%	-3%	.	.	.	.	.
CC12CCC3C(=CCc4cc(O)ccc43)C1CCC2=O (stereo not given)	.	-12%	.	.	.	.	.	.	.	.
COC(=O)NNC(=O)c1ccc(C)cc1	3%	4%	.	0%	.	.	.	.	.	.
COc1ccc(CCN(Cc2ccccn2)C(=S)Nc2cccc(SC)c2)cc1OC	.	10µM*	76%	0%	5%	-6%[38.3 µM]	-26%	-11%	-8%	-3%
CC1CCN(c2oc(/C=C/c3ccc(F)cc3)nc2C#N)CC1	.	.	.	0%	.	.	.	.	.	.
CN1C(=O)C(=Cc2ccc(N3CCOCC3)o2)C(=O)N(C)C1=S	5%	-2%	-15%	0%	0%	.	.	.	.	.
CC(=O)N1N=C(c2ccc(Br)cc2)CC1c1cn(C)c2ccccc12 (stereo not given)	-3%	0%	80%	-14%	-41%	.	.	.	.	.
Cc1ccc(OCC(=O)N(C)CC(=O)Nc2ccc(F)c(F)c2F)cc1	.	.	4%	-4%	-2%	.	.	.	.	.
CC(=O)Nc1cc(OC(C)=O)c2nonc2c1OC(C)=O	7%	0.045µM*	-14%	?	-16%	?	16µM*	3.5µM*	4.5µM*	2µM*
COc1ccc(N)cc1-n1c(C)ccc1C	10%	?	-13%	-2%	-1%	12%[38.3 µM]	3%	?	?	8.9µM*
CNC(=S)NNS(=O)(=O)c1ccc(OC)cc1OC	.	20µM*	-14%	7%	-6%	22%	-4%	2%	6%	7%
COC(=O)c1sc(-c2ccc(Cl)cc2)cc1N	-4%	-4%	-26%	8%	-1%	.	.	.	.	.
O=C(N/N=C/c1ccncc1)c1nc2ccccc2c(=O)[nH]1	0%	11µM*	-12%	-3%	1%	11%	24%	-9%	-17%	0%
COCCNC(=S)NNc1ccc(Cl)c(C(=O)O)c1	6%	7.1µM*	-1%	3%	0%	?	4%	-8%	-4%	-7%
COc1ccccc1NC(=S)N(Cc1ccc(C)cc1)Cc1ccccn1	.	18µM*	71%	-3%	-8%	60%	-7%	6%	11%	18%
CC(C)(C)c1ccc(C(=O)Nc2cccc3c(=O)[nH][nH]c(=O)c23)cc1	13%	20µM*	-49%	1%	12%	?	?	-5%	-3%	0%
Cc1ccc(NNC(N)=S)cc1Cl	-95%	18µM*	-26%	-12%	-5%	-22%	13%	-6%	3%	-6%
CCc1nnc(N/N=C/c2ccccc2F)n1N	.	20µM*	-12%	?	-2%	71%	-2%	?	-17%	-2%
Cc1ccc(-n2nnnc2CNC(=O)C2CC(=O)N(c3ccccc3)C2)cc1C (stereo not given)	4%	6%	10%	-14%	15%	.	.	.	.	.
COCCn1c(NC(=S)NC(=O)C2CC2)cc(=O)[nH]c1=O	11%	7.1µM*	-39%	-6%	0%	24%	4%	1%	-1%	14%
O=C(O)c1cccc2c1C(=O)c1cc(Br)ccc1S2(=O)=O	.	.	-10%	-4%	-2%	.	.	.	.	.
CCOc1cc(CNc2ccc3[nH]c(=O)[nH]c3c2)ccc1OCC(=O)NC(C)(C)C	1%	?	-30%	-3%	0%	.	.	.	.	.
CCCCC/C=C\C/C=C\CCCCCCCC(=O)NCC(=O)O	.	15%	.	.	.	.	.	.	.	.
SMILES	NS1 function inh	Giardia FBPA inh-1	AmpC no deterg	AmpC detergent	SARS PLP yeast	Giardia growth	Mammal cell tox	Giardia FBPA inh-2	Rabbit aldolase	GAPDH coupling
C=CCN(C#N)c1nc(OC)nc(N2CCCC2)n1	-14%	-1%	-9%	-16%	-5%	.	.	.	.	.
O=CN1CCN(C(=S)NC(=O)c2ccc(Cl)cc2)CC1	3%	10µM*	-9%	5%	-2%	-5%[38.3 µM]	10%	2%	5%	-7%
Cc1ccc(CSc2nnc(SCC(=O)N/N=C/c3c[nH]c4ccccc34)s2)cc1	.	?	-14%	-6%	-1%	.	.	.	.	.
S=c1[nH]nc(-c2ccccn2)n1/N=C/c1ccco1	11%	20µM*	-3%	-4%	-1%	7%[10.4 µM]	15%	4%	16%	5%
O=C(O[C@@H]1OC2COC(=O)c3cc(O)c(O)c(O)c3-c3c(cc(O)c(O)c3O)C(=O)O[C@@H]([C@H]1O)[C@@H]2O)c1cc(O)c(O)c(O)c1	16%	?	-11%	-3%	13µM*	-33%[38.3 µM]	-6%	?	?	?
Cc1ccc2c(c1)C1CN(C)CCC1N2C(=S)NC(=O)c1ccc(Br)cc1 (stereo not given)	.	16µM*	36%	-2%	23%	8.9µM*	-8%	-12%	6%	7%
Cc1ccc(NC(=O)OCc2ccccc2S(C)=O)cc1 (stereo not given)	.	3%	-6%	?	2%	.	.	.	.	.
O=C(COc1cccc(C(F)(F)F)c1)NNC(=O)Cn1c(=O)cnc2ccccc21	.	.	-10%	?	0%	.	.	.	.	.
CCC(O)c1nc2ccccc2n1Cc1cccc(Cl)c1 (stereo not given)	.	.	.	15%	.	.	.	.	.	.
COc1ccccc1N1CCN(C(=O)c2cccc(NC3=NC4CS(=O)(=O)CC4S3)c2)CC1 (stereo not given)	-7%	?	62%	?	0%	.	.	.	.	.
S=C(Nc1nc2c(s1)CCCC2)NC1CC1	4%	14µM*	-40%	?	12%	-13%	3%	3%	2%	2%
Cc1nn2c(=O)cc(COC(=O)c3ccccc3NC(=O)c3cccs3)nc2s1	.	.	.	7%	.	.	.	.	.	.
